Assay results: PubChem BioAssay (EPA / NIEHS)
Results filed as inconclusive are left out. The source made the active and inactive calls. How the source made its calls, unless noted: active means hit-call score of the fitted dose curve at least 0.9, where 1 is the maximum; inactive means score below 0.9.

Legend:
[1] = CCTE_Simmons_MITO_viability: CellTiter-Glo Viability Assessment for CCTE's HepG2 Seahorse XF Respirometric Screening Assay [post-hoc], Simmons Lab (AID 2284007; active means hit-call score of the fitted dose curve at least 0.9, where 1 is the maximum;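 on AC50: cells exposed to chemical for 90 min before the ATP read; actives lower ATP signal relative to DMSO baseline meaning reduced viability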)
How it was run: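 Luciferase-coupled ATP luminescence, single endpoint. HepG2, post-respirometry. Compound 125 nM–100 uM final, 7 conc., 90 min. n=3 biological, technical singles. DMSO vehicle/baseline; dichlone 10 nM–100 uM, 8 conc., as positive control.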

[2] = CCTE_Shafer_MEA_acute_spike_number: CCTE's Neural Acute Assay for Total Number of Spikes, Shafer Lab (AID 2284008);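 on AC50: curve fitted for decrease in spike count so AC50 reflects inhibitors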
How it was run: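 Read-out is the total spike count over 40 min, expressed as percent change from each well's own pre-treatment baseline and fitted in the loss direction against DMSO. Rat cortical neurons were exposed at 0.03-40 uM on DIV 13 or 15.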

[3] = CCTE_Shafer_MEA_acute_firing_rate_mean: CCTE's Neural Acute Assay for Mean Firing Rate, Shafer Lab (AID 2284009);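 further: analyzed for loss of signal so actives lower firing rate relative to DMSO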
How it was run: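 Spontaneous spiking of primary rat cortical networks, DIV 13/15, 37 C. Compound 0.03-40 uM, n ≥3 wells; 40 min baseline vs 40 min treated. Endpoint fitted in loss-of-signal direction against DMSO.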

[4] = CCTE_Harrill_HTTr_Viability_MCF7: CCTE's 6-hour Cell Viability Assessment for the High-Throughput Transcriptomics (HTTr) Platform, in MCF-7 cells cultured in DMEM + 10% fetal bovine serum, Harrill Lab (AID 2284010)
How it was run: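 PI exclusion, high-content imaging; 8-pt dilution series, 6 h exposure; bidirectional fit vs DMSO (neg. ctrl/baseline); gain of signal = loss of membrane integrity.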

[5] = CCTE_Harrill_HTTr_Apoptosis_MCF7: CCTE's 6-hour Apoptosis Assessment for the High-Throughput Transcriptomics (HTTr) Platform, in MCF-7 cells cultured in DMEM + 10% fetal bovine serum, Harrill Lab (AID 2284011)
How it was run: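 MCF-7 (DMEM + 10% FBS), 384-well; 8-pt dilution series, 6 h chemical exposure; caspase-3/7 activation via CellEvent Caspase 3/7 Green, HCI; bidirectional fit vs DMSO.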

[6] = CCTE_Harrill_HTTr_CellCount_MCF7: CCTE's Cell Proliferation Assessment for the High-Throughput Transcriptomics (HTTr) Platform, Harrill Lab (AID 2284012; active means hit-call score of the fitted dose curve at least 0.9, where 1 is the maximum;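 further: count of Hoechst-stained nuclei per well by high-content imaging in MCF-7 cells; cells exposed to compound for six hours; intended direction is loss of nuclei count meaning fewer cells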)
How it was run: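 Readout: Hoechst nuclear count by high-content imaging. MCF-7, 8-point dilution series, 6 h exposure. Bidirectional fit vs DMSO baseline.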

[7] = CCTE_Shafer_MEA_acute_burst_number: CCTE's Neural Acute Assay for Single-Electrode Bursts, Shafer Lab (AID 2284013)
How it was run: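 Burst totals were derived with adaptive spike detection (8x rms threshold) on filtered signals from rat cortical cultures; change relative to pre-treatment baseline after 40-min compound exposure (0.03-40 uM) was fitted in the negative direction against DMSO.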

[8] = CCTE_Shafer_MEA_acute_burst_duration_mean: CCTE's Neural Acute Assay for Mean Burst Duration, Shafer Lab (AID 2284014);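 further: hits are decreases in mean burst duration relative to DMSO controls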
How it was run: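 Acute exposure of mature rat cortical networks (DIV 13 or 15) grown on microelectrode arrays to 0.03-40 uM compound. Mean burst duration compared with the 40-min pre-dose baseline over a 40-min post-dose recording at 37 C.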

[9] = CCTE_Shafer_MEA_acute_per_burst_spike_number_mean: CCTE's Neural Acute Assay for Average Number of Spikes Per Burst, Shafer Lab (AID 2284015);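 further: hits are decreases in mean spikes per burst versus baseline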
How it was run: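 Read-out: percent change in mean spikes per burst, each well's post-exposure 40-min recording versus its own 40-min baseline. Rat cortical cultures, DIV 13 or 15, compounds 0.03-40 uM; DMSO is negative control, loss-of-signal fitting.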

[10] = CCTE_Shafer_MEA_acute_interburst_interval_mean: CCTE's Neural Acute Assay for Mean Interburst Interval, Shafer Lab (AID 2284016);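 further: percent change of mean interburst interval versus each well's own pre-dose baseline; curves fitted for decrease in interburst interval relative to DMSO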
How it was run: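 Rat cortical cultures, DIV 13/15; 20 min equilibration, 40 min baseline, compound 0.03-40 uM, 40 min re-recording, 37 C. Spikes detected at 8x rms noise (300-5000 Hz band-pass). Endpoint: % change in interburst interval, fitted in loss direction vs DMSO.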

Measured: AC50

Oc1cc2ccccc2c2ccccc12
active: [1] 6.92 µM | [4] 9.92 µM
inactive: all other assays above

CC(C)CCCCCCOC(=O)CCCCC(=O)OCCCCCCC(C)C
not listed: [1]
inactive: all other assays above

NC(=O)N1C(=O)C(C(=O)c2cc(Cl)cs2)c2cc(F)c(Cl)cc21 (configuration not stated)
active: [1] 2.3 µM
inactive: [4] | [5] | [6]

O=c1c(-c2ccc(O)cc2)coc2cc(O)ccc12
active: [2] 3.28 µM
not listed: [1]
inactive: all other assays above

CCc1ccc(CCOc2ccc(CC3SC(=O)NC3=O)cc2)nc1 (configuration not stated)
not listed: [1]
inactive: all other assays above

c1ccc2cc3c(ccc4ccccc43)cc2c1
inactive: [4] | [5]

CN1CCN(c2ccccc2/C=C2\SCCN(c3ccc(Cl)c(Cl)c3)C2=O)CC1
active: [2] 10.3 µM | [3] 10.5 µM | [4] 73.7 µM | [6] 77.1 µM | [8] 32 µM
inactive: [5] | [7] | [9] | [10]

CC(C)(C)CC(C)(C)c1ccc(O)c(-n2nc3ccccc3n2)c1
inactive: [4] | [5]

Oc1cccc(O)c1
inactive: [4] | [5]

O=[N+]([O-])c1ccc(O)cc1
inactive: [1] | [4] | [5] | [6]

OCCC(F)(F)C(F)(F)C(F)(F)C(F)(F)C(F)(F)C(F)(F)C(F)(F)C(F)(F)F
not listed: [1] | [6]
inactive: all other assays above

OC1CCC(C2CCCCC2)CC1 (configuration not stated)
active: [2] 20 µM | [3] 20 µM
inactive: all other assays above

CC(O)C(=O)O (configuration not stated)
inactive: [4] | [5]

CCCCCCCCCCCCc1ccccc1S(=O)(=O)O
not listed: [1] | [6]
inactive: all other assays above

CCCOc1sc(C(=O)N2CCC(c3cc(CN)ccc3F)CC2)c(C)c1Br
inactive: [2] | [3] | [7] | [8] | [9] | [10]

CN1CCC[C@H]1c1cccnc1
active: [7] 0.0479 µM
inactive: [2] | [3] | [8] | [9] | [10]

CCCOC(=O)c1ccc(O)cc1
inactive: [1] | [4] | [5] | [6]

c1ccc2c(c1)ccc1ccccc12
inactive: [4] | [5]

Cc1cc(CCN2CCN(c3nsc4ccccc34)CC2)cc2c1NC(=O)CC2(C)C
active: [1] 9.34 µM | [2] 8.94 µM | [3] 8.94 µM | [4] 77.3 µM | [5] 63.6 µM | [6] 92.2 µM | [8] 8.81 µM | [9] 20 µM | [10] 5.98 µM
inactive: [7]

CC(C)(C)c1cc(C(C)(C)C)c(O)c(C(C)(C)C)c1
inactive: [2] | [3] | [7] | [8] | [9] | [10]

O=C(O)c1ccccc1C(c1ccc(O)cc1)c1ccc(O)cc1
not listed: [1] | [6]
inactive: all other assays above

CCCCCCCCCCCCCCCS(=O)(=O)Oc1ccccc1
inactive: [2] | [3] | [7] | [8] | [9] | [10]

CC(=O)NC1(c2cccc(F)c2)CCN(CC[C@@]2(c3ccc(Cl)c(Cl)c3)CN(c3ccccc3)C(=O)CO2)CC1
active: [2] 1.47 µM | [3] 1.47 µM | [7] 1.24 µM | [8] 1.04 µM
not listed: [1]
inactive: all other assays above

O=C(O)Cc1cc(I)c(Oc2cc(I)c(O)c(I)c2)c(I)c1
inactive: [1] | [4] | [5] | [6]

CN(C)C=O
inactive: [2] | [3] | [7] | [8] | [9] | [10]

Cc1oc(-c2ccccc2)nc1CCOc1ccc(C[C@H](Nc2ccccc2C(=O)c2ccccc2)C(=O)O)cc1
inactive: [4] | [5] | [6]

CCCCC(CC)COC(=O)CCCCC(=O)OCC(CC)CCCC (configuration not stated)
inactive: [4] | [5] | [6]

COCC(C)O (configuration not stated)
inactive: [4] | [5] | [6]

CC(=O)CC(C)(C)O
inactive: [4] | [5] | [6]
